Screening results deposited in PubChem by several laboratories.
SUMO HTRF inh = blocks human SUMOylation mediated by UBC9. AID 2006. inhibition, % at 35 µM. HTRF SUMOylation assay, SAE1/SAE2 + UBC9, in vitro. actives 0.36% (n = 290,000); in the data active means inhibition above about 50%, passing the limit was not always enough; inconclusive means no clear call, values can overlap the other calls
ALR H2O2 inh = human ALR oxidase inhibition via reduced H2O2; P55789; purified ALR, DTT oxidation, H2O2 HRP-luminol luminescence; inhibition, % (test concentration not listed); actives 3.8% (n = 290,000); AID 485317;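 active means mean replicate inhibition above about 79%, with every replicate also reaching it, limit read from the data; inconclusive means only one of the two criteria met; inactive means mean below limit and not every replicate reaching it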
Efflux pump mplx = inhibitors of Candida antifungal efflux pumps expressed in yeast; S. cerevisiae Candida pump triplex, Nile Red efflux; inhibition, % at 10 µM; actives 0.44% (n = 330,000);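 active means plate passing quality check with inhibition over a set limit, or well fluorescence over plate mean plus 4 SD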;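 further: Nile Red retained in pooled yeast measured as flow cytometry median fluorescence; 0% = buffer negative control and 100% = Enniatin B positive control; higher means more Nile Red kept so more efflux inhibition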
PABP polyA inh = blocks human PABP binding to poly(A) RNA; P11940; inhibition, % at 35 µM; fluorescence polarization; actives 1% (n = 290,000); AID 2014;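 further: calls also rest on retests at 20 µM and on dose response follow-up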
Target sequence (P11940 whole entry, looked up): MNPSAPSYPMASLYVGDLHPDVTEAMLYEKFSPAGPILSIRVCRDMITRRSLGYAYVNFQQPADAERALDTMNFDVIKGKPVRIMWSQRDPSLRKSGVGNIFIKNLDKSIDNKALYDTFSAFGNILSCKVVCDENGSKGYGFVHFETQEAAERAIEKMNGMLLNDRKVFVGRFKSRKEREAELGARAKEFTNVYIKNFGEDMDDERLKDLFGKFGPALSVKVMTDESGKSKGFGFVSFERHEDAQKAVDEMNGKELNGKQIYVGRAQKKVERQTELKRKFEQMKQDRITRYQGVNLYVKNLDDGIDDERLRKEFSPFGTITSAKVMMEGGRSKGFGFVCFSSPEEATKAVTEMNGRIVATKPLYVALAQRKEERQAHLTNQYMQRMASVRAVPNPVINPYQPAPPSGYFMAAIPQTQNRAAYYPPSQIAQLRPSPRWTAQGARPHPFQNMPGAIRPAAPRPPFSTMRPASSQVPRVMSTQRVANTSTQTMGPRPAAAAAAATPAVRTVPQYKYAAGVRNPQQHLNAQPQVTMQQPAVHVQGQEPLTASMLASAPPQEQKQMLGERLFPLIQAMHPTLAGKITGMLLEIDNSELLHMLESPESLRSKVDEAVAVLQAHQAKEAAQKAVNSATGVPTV
eIF4H inh = inhibitors of RNA binding by human eIF4H | Q15056 | eIF4H fluorescence polarization binding assay | inhibition, % at 35 µM | actives 0.94% (n = 290,000) | AID 2012;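 further: calls also rest on retests at 20 µM and on dose response follow-up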
MLLE-PAM2 inh = blocks PAM2 peptide binding to the PABP1 MLLE domain; GST-MLLE / FITC-PAM2 fluorescence polarization; AID 588489; actives 0.36% (n = 360,000); inhibition, % at 20 µM; P11940; in the data active means inhibition above about 35%, passing the limit was not always enough;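 further: plate controls were DMSO wells with GST-MLLE for no effect and wells lacking GST-MLLE protein for full effect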
Active calls of the source: *; i = inactive; ? = inconclusive; nt = no result shown; + = active, no number. Sampled rows, rich in hits. Any-hit rate of the full collection: about 4.7%. Unless noted, how the calls were made is not given here.

SMILES	SUMO HTRF inh	ALR H2O2 inh	Efflux pump mplx	PABP polyA inh	eIF4H inh	MLLE-PAM2 inh
CC(C)CSC1=NSC2=NC(=O)/C(=C\c3coc4ccccc4c3=O)C(=N)N12	8	72	0	-7	?	i
CC(C)CN(C(=O)C1CCCO1)c1c(N)n(CC(C)C)c(=O)[nH]c1=O (stereo unspecified)	nt	nt	nt	nt	nt	-2
CNC(=S)N(CCc1c(C)[nH]c2ccc(F)cc12)Cc1cccnc1	-1	97*	-1	-2	5	-162
Cc1nc(SCc2nc3ccc([N+](=O)[O-])cc3[nH]2)c2oc3ccccc3c2n1	nt	nt	0	nt	nt	-21
CCOc1ccccc1NC(=O)CN(c1ccc(OC)cc1)S(=O)(=O)c1c(C)[nH]c(=O)[nH]c1=O	nt	-7	0	nt	nt	15
CCOc1cc(/C=N/NC(=O)NN(C)c2ncc(C(F)(F)F)cc2Cl)ccc1O	-10	99*	0	-6	-6	5
C=CCN(c1ccc(C(=O)NCCN2CCOCC2)cc1)S(C)(=O)=O	8	nt	0	8	-3	13
O=C(NC(=S)N1CCN(c2ccccc2)CC1)c1ccco1	nt	98*	0	nt	nt	-12
CCOCCCn1c(=NC(=O)c2cccs2)c(C#N)cc2c(=O)n3cccc(C)c3nc21	40	-4	0	34*	55	124
Cc1cc(C)c(C)c(S(=O)(=O)N(C)CCc2ccccn2)c1C	nt	-2	0	nt	nt	2
Cc1cc(F)ccc1C(O)c1ncc(-c2ccc3ccccc3c2)[nH]1 (stereo unspecified)	nt	nt	nt	nt	nt	16
O=C(NNc1ccc([N+](=O)[O-])cc1)C1CC2CCCC(C1)C2=O (stereo unspecified)	7	86*	0	-4	2	1
COC(=O)c1ccccc1NC(=O)c1sc(=S)n(C)c1N	18	42	0	-11	-12	30
CCOC(=O)NC(=O)/C(C#N)=N\Nc1cccc(OC)c1	-6	98*	0	-6	1	7
CC(=O)N(c1ccc2oc(=O)sc2c1)S(=O)(=O)c1ccccc1	-17	1	0	-7	-14	24
O=C(c1cccc(NS(=O)(=O)c2ccc(F)c(F)c2)c1)N1CCN(Cc2ccccc2)CC1	9	-4	0	6	-7	7
Cc1cc(C(=O)Nc2ccc(N3CCOCC3)c3nonc23)ccc1[N+](=O)[O-]	0	nt	0	2	-7	-2
Cc1ccc(C(=O)O)cc1NC(=S)NC(=O)c1ccc(-c2ccc(Cl)cc2)o1	25	15	0	5	-5	51*
COc1ccc(N=Nc2c(N)n[nH]c2N)cc1	5	78*	0	-11	6	-10
O=[N+]([O-])c1ccccc1-c1cc(-c2cc(Cl)ccc2O)n[nH]1	-16	99*	0	-1	-2	3
CCOC(=O)c1c(NC(=S)Nc2ccccc2)sc2c1CCN(CC)C2	28	87*	0	36	61	-57
COc1ccccc1Cc1c(-c2cccc(Cl)c2)nc2ccc(C)cn12	nt	nt	nt	nt	nt	-13
O=C(Nc1ccc2nc(-c3ccco3)c(-c3ccco3)nc2c1)N1CCN(c2ccccn2)CC1	69	nt	0	+	106*	49*
COc1ccc(Nc2cccccc2=O)cc1	12	97*	0	-5	6	6
COc1ccccc1-c1cccc([C@@H]2C[C@H]3[C@@H](CN2)CON3C)c1	nt	nt	nt	nt	nt	-13
CC1CCN(Cc2c(C(=O)N/N=C/c3cc(Br)ccc3O)nnn2-c2nonc2N)CC1	76*	nt	0	4	7	-15
Cc1c(C(=O)Nc2nccs2)oc2ccc(Br)cc12	nt	-4	0	nt	nt	-43
Cc1cccn2c(=O)c(C=O)c(N3CCN(c4ccc(F)cc4)CC3)nc12	0	67	0	36*	96*	6
CCN(CC)C(=O)[C@H]1C[C@H](CC(=O)NCCCOC)C(=O)N2CCc3c([nH]c4cc(CCC(=O)N(C)C)ccc34)[C@]12C	nt	nt	0	nt	nt	5
